Activity calls are given as the source filed them.
What was measured:
[1] = test system: PRMT1 (protein arginine N-methyltransferase 1); assay: PRMT1 binders on small-molecule microarrays, primary screen, biochemical, small-molecule microarray, 635 nm fluorescence (AID 1088); conditions: small-molecule microarray binding, higher = more signal;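 further: binding of Prmt1 protein to compounds spotted on small-molecule microarray slides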
[2] = yeast growth modulation, basal conditions, primary screen, YJM789 clinical isolate, OD600, 24 h (AID 1089);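 further: growth of clinical yeast isolate S. cerevisiae YJM 789 seeded 1000 cells per well; test concentration not given here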; conditions: S. cerevisiae YJM789 growth, higher = more signal, called active from +8 up or from −8 down
[3] = fission yeast growth modulation, primary screen, strain 972, OD600, 24 h, no modulator (AID 1090);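 further: basal condition with compound alone and no growth modifier present; test concentration not given here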; conditions: S. pombe 972 growth, higher = more signal, called active from +8 up or from −8 down
[4] = S. cerevisiae growth modulation with rapamycin, primary screen, strain BY4716, OD600, 96 h (AID 1091); conditions: higher = more signal, called active from +8 up or from −8 down; further: test concentration not given here
[5] = target: Torsin-1A-interacting protein 2 (Homo sapiens) (UniProt Q8NFQ8); assay: LULL1 binders on small-molecule microarray, primary screen, cell lysate, human LULL1 lysate, 635/667 nm fluorescence (AID 1092); conditions: hLULL1 lysate binding, 635 nm fluorescence, higher = more signal;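 further: probe is lysate of COS7 cells overexpressing human LULL1; score merges per-feature 667 nm fluorescence with signal-to-noise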
Sequence of Torsin-1A-interacting protein 2 (Homo sapiens) (Q8NFQ8 whole entry, looked up): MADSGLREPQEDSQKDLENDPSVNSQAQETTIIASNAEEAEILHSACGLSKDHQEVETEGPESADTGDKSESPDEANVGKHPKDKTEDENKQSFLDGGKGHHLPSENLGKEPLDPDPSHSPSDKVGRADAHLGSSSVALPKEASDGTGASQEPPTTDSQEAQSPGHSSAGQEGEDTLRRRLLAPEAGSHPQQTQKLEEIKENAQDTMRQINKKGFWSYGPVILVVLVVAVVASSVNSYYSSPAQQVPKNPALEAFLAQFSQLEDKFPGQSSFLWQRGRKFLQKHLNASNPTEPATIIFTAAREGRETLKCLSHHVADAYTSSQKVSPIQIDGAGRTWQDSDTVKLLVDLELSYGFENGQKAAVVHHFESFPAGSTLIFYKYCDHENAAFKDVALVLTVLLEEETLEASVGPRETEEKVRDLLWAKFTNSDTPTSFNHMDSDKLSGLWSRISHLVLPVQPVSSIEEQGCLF

[6] = E. coli growth modulation, two-sided OD650, primary screen, E. coli filamentation project, strain DRC41, 24 h (AID 1093); conditions: OD650, 24 h, higher = more signal, called active from +8 up or from −8 down;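 further: MC1000 strain lacking acrAB efflux and sulA so SOS filamentation is blocked; test concentration not given here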
[7] = small-molecule microarray binders of probe aLefty2, primary screen, biochemical, biotinylated probe, 635/667 nm fluorescence (AID 1094); conditions: higher = more signal;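 further: score merges spot fluorescence near 667 nm with spot signal-to-noise ratio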
[8] = test system: Noggin (protein binding on small-molecule microarray); assay: Noggin binders on small-molecule microarray, primary screen, biochemical, 635/667 nm fluorescence (AID 1095); conditions: 635 nm fluorescence, higher = more signal;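 further: score merges 667 nm feature fluorescence with signal to noise over triplicate slides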
[9] = target: Neurogenic locus notch homolog protein 3 (Homo sapiens) (UniProt Q9UM47); assay: NOTCH3 binders on small-molecule microarray, primary screen, biochemical, 635/667 nm fluorescence (AID 1096); conditions: NOTCH3 binding, 635 nm fluorescence, higher = more signal
Sequence of Neurogenic locus notch homolog protein 3 (Homo sapiens) (Q9UM47 whole entry, looked up): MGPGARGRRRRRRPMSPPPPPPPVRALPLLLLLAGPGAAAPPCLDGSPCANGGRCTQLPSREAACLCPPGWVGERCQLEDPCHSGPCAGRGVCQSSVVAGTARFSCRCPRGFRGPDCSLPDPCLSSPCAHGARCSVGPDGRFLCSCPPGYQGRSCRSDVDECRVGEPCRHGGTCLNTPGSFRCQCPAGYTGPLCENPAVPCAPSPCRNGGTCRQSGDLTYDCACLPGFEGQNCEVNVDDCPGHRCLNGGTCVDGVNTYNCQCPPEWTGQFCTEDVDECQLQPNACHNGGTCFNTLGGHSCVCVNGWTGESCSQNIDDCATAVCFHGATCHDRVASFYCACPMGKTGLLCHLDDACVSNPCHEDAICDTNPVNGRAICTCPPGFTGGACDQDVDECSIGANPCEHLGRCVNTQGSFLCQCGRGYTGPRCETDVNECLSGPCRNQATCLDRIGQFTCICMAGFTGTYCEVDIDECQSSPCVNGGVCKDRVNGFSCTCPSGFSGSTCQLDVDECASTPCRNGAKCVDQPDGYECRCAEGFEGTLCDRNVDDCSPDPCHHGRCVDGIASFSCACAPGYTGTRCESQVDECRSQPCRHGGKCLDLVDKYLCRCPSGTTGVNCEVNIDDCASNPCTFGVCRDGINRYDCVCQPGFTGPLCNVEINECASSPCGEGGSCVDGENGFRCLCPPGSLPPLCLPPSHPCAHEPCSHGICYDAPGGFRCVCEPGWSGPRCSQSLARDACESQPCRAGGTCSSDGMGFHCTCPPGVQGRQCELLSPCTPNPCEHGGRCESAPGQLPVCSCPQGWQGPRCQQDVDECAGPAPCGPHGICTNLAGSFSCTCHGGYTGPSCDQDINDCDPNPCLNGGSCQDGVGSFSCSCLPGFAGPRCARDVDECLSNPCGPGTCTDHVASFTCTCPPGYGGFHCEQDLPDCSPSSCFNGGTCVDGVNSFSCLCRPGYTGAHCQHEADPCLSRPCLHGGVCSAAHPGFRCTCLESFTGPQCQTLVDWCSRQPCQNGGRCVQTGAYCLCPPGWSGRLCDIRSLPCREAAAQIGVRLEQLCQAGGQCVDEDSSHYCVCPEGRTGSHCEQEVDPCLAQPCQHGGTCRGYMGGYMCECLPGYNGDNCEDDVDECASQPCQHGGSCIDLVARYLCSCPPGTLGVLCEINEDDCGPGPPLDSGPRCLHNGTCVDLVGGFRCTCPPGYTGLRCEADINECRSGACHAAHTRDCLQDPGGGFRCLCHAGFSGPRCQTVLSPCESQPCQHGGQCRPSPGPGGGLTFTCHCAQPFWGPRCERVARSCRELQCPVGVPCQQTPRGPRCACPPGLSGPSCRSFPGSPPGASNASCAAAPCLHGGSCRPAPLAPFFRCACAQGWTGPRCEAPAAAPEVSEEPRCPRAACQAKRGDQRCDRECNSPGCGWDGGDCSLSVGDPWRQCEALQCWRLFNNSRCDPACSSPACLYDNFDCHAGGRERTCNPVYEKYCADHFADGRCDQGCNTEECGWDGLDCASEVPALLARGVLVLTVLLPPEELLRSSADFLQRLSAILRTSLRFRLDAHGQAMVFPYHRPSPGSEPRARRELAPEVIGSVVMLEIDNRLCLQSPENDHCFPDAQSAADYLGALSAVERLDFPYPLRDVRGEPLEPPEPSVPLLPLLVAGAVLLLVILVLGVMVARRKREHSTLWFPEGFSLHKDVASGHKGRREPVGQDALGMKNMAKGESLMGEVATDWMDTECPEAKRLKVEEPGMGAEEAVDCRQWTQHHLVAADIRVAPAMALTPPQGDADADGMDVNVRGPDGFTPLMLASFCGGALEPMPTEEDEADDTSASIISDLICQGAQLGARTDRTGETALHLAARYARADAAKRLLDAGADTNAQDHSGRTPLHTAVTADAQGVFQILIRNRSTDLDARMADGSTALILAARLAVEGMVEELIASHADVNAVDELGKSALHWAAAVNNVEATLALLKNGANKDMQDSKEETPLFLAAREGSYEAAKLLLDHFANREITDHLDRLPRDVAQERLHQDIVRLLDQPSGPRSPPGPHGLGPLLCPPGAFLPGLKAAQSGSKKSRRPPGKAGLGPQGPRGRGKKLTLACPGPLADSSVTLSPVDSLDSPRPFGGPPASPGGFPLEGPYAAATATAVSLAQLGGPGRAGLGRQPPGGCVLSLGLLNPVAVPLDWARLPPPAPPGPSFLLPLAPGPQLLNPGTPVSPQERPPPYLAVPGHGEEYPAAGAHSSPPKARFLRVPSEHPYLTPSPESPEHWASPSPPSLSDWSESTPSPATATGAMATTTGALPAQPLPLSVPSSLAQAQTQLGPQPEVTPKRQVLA

[10] = small-molecule microarray binders of probe aEGFR, primary screen, biochemical, biotinylated probe, 635/667 nm fluorescence (AID 1097); conditions: higher = more signal;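 further: probe is a biotinylated anti-EGFR antibody binding compounds printed on slides; score combines fluorescence near 667 nm and signal to noise of each spot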
[11] = test system: Plasmodium falciparum Sir2 (PF13_0152, Sir2A); assay: pfSir2 binders on small-molecule microarrays, primary screen, biochemical, small-molecule microarray, 635 nm fluorescence (AID 1098); conditions: small-molecule microarray binding, fluorescence 635 nm; higher = more signal;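 further: score merges spot fluorescence intensity with its signal-to-noise ratio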
[12] = small-molecule microarray binders of probe aDKK1, primary screen, biochemical, biotinylated probe, 635/667 nm fluorescence (AID 1099); conditions: higher = more signal;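 further: score merges 667nm spot fluorescence with signal to noise across triplicate slides; reference of the scale not given here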
[13] = small-molecule microarray binders of probe aCHRDL2, primary screen, biochemical, biotinylated probe, 635/667 nm fluorescence (AID 1100); conditions: higher = more signal
[14] = splicing luciferase reporter signal modulators, primary screen, spliceosome inhibition project, cell-based, HEK293, splice +/- reporter (AID 1101); conditions: luminescence, 24 h, higher = more signal, called active from +8 up or from −8 down;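 further: HEK293 cells carrying a splicing-competent luciferase reporter gene; test concentration not given here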
[15] = target: Fibroblast growth factor 10 (Homo sapiens) (UniProt O15520); assay: FGF10 binders on small-molecule microarrays, primary screen, biochemical, small-molecule microarray, 635 nm fluorescence (AID 1102); conditions: FGF10 binding, fluorescence 635 nm, higher = more signal
Sequence of Fibroblast growth factor 10 (Homo sapiens) (O15520 whole entry, looked up): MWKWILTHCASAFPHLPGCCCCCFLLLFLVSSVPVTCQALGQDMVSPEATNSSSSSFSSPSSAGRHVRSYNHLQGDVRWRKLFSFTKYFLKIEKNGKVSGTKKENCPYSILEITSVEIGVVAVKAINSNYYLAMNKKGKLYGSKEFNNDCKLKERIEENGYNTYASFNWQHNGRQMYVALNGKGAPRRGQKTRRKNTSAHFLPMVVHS

[16] = test system: glycogen synthase kinase-3 (GSK3A per assay name; protocol says GSK3B); assay: GSK3 binders on small-molecule microarrays, primary screen, biochemical, small-molecule microarray, 635 nm fluorescence, GSK3A (AID 1103); conditions: small-molecule microarray binding, fluorescence 635 nm; higher = more signal; further: the record names both GSK3A and GSK3B
[17] = target: Epidermal growth factor receptor (Homo sapiens) (UniProt P00533); assay: EGFR binders on small-molecule microarrays, primary screen, biochemical, small-molecule microarray, 635 nm fluorescence (AID 1104); conditions: EGFR binding, higher = more signal;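 further: score merges 667 nm emission intensity with spot signal to noise over triplicate slides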
Sequence of Epidermal growth factor receptor (Homo sapiens) (P00533 whole entry, looked up): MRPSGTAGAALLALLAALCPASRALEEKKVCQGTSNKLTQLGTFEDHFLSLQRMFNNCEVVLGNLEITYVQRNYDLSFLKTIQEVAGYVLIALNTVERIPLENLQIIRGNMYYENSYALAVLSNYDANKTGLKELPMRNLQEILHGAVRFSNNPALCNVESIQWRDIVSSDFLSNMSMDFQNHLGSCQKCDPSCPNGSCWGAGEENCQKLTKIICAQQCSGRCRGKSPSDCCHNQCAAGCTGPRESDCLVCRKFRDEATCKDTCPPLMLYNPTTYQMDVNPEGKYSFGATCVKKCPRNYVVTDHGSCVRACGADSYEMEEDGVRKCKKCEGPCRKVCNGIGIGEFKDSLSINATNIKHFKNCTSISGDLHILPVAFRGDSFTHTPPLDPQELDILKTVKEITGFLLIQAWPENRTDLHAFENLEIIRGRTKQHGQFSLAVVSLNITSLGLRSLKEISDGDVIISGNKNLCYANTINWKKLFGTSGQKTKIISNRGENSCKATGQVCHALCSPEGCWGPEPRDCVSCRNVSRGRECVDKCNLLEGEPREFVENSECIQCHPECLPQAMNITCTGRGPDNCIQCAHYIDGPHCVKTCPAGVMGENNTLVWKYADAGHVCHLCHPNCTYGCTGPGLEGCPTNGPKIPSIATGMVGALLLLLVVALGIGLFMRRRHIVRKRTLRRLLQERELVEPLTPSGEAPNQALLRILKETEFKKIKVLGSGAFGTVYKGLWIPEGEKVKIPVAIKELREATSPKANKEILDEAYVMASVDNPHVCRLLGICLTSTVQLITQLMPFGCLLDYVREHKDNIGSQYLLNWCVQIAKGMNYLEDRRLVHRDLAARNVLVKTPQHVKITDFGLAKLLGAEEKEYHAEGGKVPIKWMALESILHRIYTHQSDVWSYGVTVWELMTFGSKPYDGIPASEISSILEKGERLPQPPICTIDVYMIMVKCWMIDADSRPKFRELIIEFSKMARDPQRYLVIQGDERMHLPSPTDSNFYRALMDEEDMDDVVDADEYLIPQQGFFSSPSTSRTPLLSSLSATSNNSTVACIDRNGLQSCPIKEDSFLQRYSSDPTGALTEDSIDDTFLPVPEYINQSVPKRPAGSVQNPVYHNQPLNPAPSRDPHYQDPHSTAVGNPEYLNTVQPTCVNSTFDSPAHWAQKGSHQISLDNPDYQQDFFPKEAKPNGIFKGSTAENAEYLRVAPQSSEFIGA

[18] = target: Follistatin-related protein 3 (Homo sapiens) (UniProt O95633); assay: FSTL3 binders on small-molecule microarrays, primary screen, biochemical, small-molecule microarray, 635 nm fluorescence (AID 1105); conditions: FSTL3 binding, higher = more signal;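 further: score merges emission near 667 nm and signal to noise per printed spot across three slides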
Sequence of Follistatin-related protein 3 (Homo sapiens) (O95633 whole entry, looked up): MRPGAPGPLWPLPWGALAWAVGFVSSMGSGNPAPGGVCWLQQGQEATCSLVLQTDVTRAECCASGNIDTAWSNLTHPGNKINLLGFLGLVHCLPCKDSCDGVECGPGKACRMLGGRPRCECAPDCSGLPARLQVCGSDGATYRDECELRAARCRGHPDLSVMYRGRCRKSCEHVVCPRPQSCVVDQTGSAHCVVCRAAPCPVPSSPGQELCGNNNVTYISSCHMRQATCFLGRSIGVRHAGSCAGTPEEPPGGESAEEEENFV

[19] = target: Dickkopf-related protein 1 (Homo sapiens) (UniProt O94907); assay: DKK1 binders on small-molecule microarrays, primary screen, biochemical, small-molecule microarray, 635 nm fluorescence scan (AID 1106); conditions: DKK1 binding, higher = more signal;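 further: score merges emission near 667 nm with signal to noise over three replicate slides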
Sequence of Dickkopf-related protein 1 (Homo sapiens) (O94907 whole entry, looked up): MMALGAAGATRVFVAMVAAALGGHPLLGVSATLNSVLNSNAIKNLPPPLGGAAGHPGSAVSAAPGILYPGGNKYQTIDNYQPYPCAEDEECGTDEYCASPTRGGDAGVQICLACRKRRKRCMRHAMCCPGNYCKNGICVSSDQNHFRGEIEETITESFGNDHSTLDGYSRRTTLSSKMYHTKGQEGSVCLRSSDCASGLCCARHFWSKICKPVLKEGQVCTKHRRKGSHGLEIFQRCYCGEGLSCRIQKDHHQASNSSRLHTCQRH

[20] = test system: Inhibin beta A chain (activin A); assay: INHBA (activin A) binders on microarrays, primary screen, biochemical, small-molecule microarray, 635 nm fluorescence scan (AID 1107); conditions: small-molecule microarray binding, higher = more signal;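 further: mouse activin A protein probed at 4.33 µg/mL on printed slides; score merges bound-protein fluorescence near 667 nm with spot signal-to-noise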

| SMILES | composite z-score [1] | z-score [2] | z-score [3] | z-score [4] | composite z-score [5] | z-score [6] | composite z-score [7] | composite z-score [8] | composite z-score [9] | composite z-score [10] | composite z-score [11] | composite z-score [12] | composite z-score [13] | z-score [14] | composite z-score [15] | composite z-score [16] | composite z-score [17] | composite z-score [18] | composite z-score [19] | composite z-score [20] |
| --- | --- | --- | --- | --- | --- | --- | --- | --- | --- | --- | --- | --- | --- | --- | --- | --- | --- | --- | --- | --- |
| CN1C(=O)C2C(C1=O)C1C=C(CCCO)C2C(c2cccs2)N1C (stereo not given) | -0.214 | -0.68 (inactive) | -0.149 (inactive) | -0.113 (inactive) | 2.69 | 0.729 (inactive) | -0.384 | -0.4 | -0.553 | -0.385 | 1.78 | -0.722 | -0.681 | -0.0035 (inactive) | 0.248 | -0.76 | -0.106 | -0.473 | -0.559 | 0.561 |
| CCC[C@@H]1C=C(C(=O)O)[C@H](c2ccc(C)cc2)N1S(=O)(=O)c1ccc(C)cc1 | 0.844 | -0.545 (inactive) | 0.249 (inactive) | -0.34 (inactive) | 3.68 | -0.499 (inactive) | 0.0943 | -0.327 | 0.62 | 0.0992 | 0.706 | 0.36 | 0.817 | 1.04 (inactive) | 0.74 | 0.415 | -0.278 | 0.192 | -0.435 | 0.71 |
| [N-]=[N+]=NCc1ccccc1C[C@]1(C(=O)O)N=C(c2ccc(OCCCO)cc2)O[C@H]1c1ccccc1 | 1.01 | -0.143 (inactive) | -0.305 (inactive) | -1.36 (inactive) | 1.86 | 0.279 (inactive) | -0.0221 | -0.985 | 0.204 | -0.232 | 1.44 | 0.181 | 1.06 | 0.624 (inactive) | -0.2 | 0.102 | -1 | -0.627 | -0.94 | 0.884 |
| CC(C)(C)N1CC=CC23O[C@@H]4/C=C\CCCOC(=O)C4[C@H]2C(=O)N(CCO)[C@@H]3C1=O (stereo not given in full) | -0.344 | 0.478 (inactive) | 0.224 (inactive) | -0.1 (inactive) | 1.94 | 1.54 (inactive) | -0.241 | -0.551 | -0.871 | -0.272 | 1.59 | -0.0986 | -0.0141 | -0.639 (inactive) | -0.142 | -0.764 | -0.932 | -1.28 | -0.377 | 0.0995 |
| COC(=O)c1c(CC[C@@H](CO)NC(=O)N[C@@H](Cc2ccccc2)Cn2cc(C3(O)CCCCC3)nn2)oc(C(C)=O)c1C(=O)OC | 1.55 | -2.65 (inactive) | -1.81 (inactive) | -0.415 (inactive) | 1.38 | 1.31 (inactive) | -0.0441 | 1.09 | 1.12 | 0.0117 | 0.893 | -0.27 | -0.328 | -2.62 (inactive) | 1.31 | 0.819 | 0.346 | 0.873 | 0.514 | 0.382 |
| COc1cc2c(cc1OC)CN(C(=O)[C@@H]1[C@H]3C(=O)O[C@H](c4ccccc4)[C@H](c4ccccc4)N3[C@H](c3ccccc3OCCO)[C@@]13C(=O)Nc1ccc(C#CCNC(N)=O)cc13)CC2 | 1.48 | 0.443 (inactive) | 1 (inactive) | 3.09 (inactive) | 2.61 | 0.912 (inactive) | 0.257 | 1.09 | 1.08 | -0.0873 | 1.58 | 0.0627 | 0.281 | 0.095 (inactive) | 0.518 | 1.08 | 0.245 | 0.445 | 0.208 | 0.922 |
| CN1C=C(C(=O)OCCS(C)(=O)=O)C(C(=O)OCCS(C)(=O)=O)=CC(CCCO)=CC1C1CC1 (stereo not given) | 0.0371 | -0.298 (inactive) | -0.0029 (inactive) | -0.692 (inactive) | 0.826 | 0.731 (inactive) | -0.145 | 0.332 | 0.574 | -0.068 | -0.274 | -0.209 | -0.0925 | 0.788 (inactive) | 0.428 | -0.256 | -0.14 | 0.0695 | -0.596 | -0.0932 |
| Cc1ccccc1C(O)C1C=CC2C(=O)N(C)C(=O)C2N1N1CCCCC1 (stereo not given) | 1.11 | 0.299 (inactive) | 0.619 (inactive) | -0.417 (inactive) | 3.18 | -1.24 (inactive) | 0.331 | 0.21 | 1.13 | -0.0044 | 1.29 | 0.837 | 0.906 | 1.28 (inactive) | 0.975 | 1.04 | 0.628 | 0.621 | 0.215 | 1.28 |
| COc1ccc([Si](C)(C)[C@H]2[C@H](CCn3cc(CCO)nn3)O[C@@]3(C(=O)N(Cc4ccc(N5CCOC5=O)cc4)c4ccccc43)[C@@H]2C)cc1 | 1.37 | 1.02 (inactive) | 0.928 (inactive) | 4.55 (inactive) | 1.31 | 1.01 (inactive) | -0.103 | 0.42 | 0.928 | -0.212 | 1.51 | -0.0848 | 0.236 | -0.188 (inactive) | 0.209 | 0.625 | -0.0252 | 0.642 | 0.141 | 0.766 |
| COc1cc(C(O)C2C=CC3C(=O)N(c4ccccc4)C(=O)C3N2Nc2ccc(C#N)cc2)cc(OC)c1OC (stereo not given) | 1.54 | -0.531 (inactive) | 0.849 (inactive) | 1.75 (inactive) | 3.84 | -1.27 (inactive) | 0.368 | -0.0742 | 1.03 | 0.273 | 1.4 | 1.45 | 1.34 | 1.22 (inactive) | 1.17 | 1.33 | -0.209 | 1.25 | -0.536 | 0.0506 |
| CCCCCCCCCCC(O)C1C=CC2C(=O)N(Cc3ccccc3)C(=O)C2N1n1cnnc1 (stereo not given) | 1.14 | 0.187 (inactive) | -0.25 (inactive) | -0.976 (inactive) | 2.75 | -1.45 (inactive) | 0.326 | -0.331 | 0.55 | 0.0773 | 0.724 | 0.897 | 0.739 | -0.47 (inactive) | -0.262 | 0.08 | -0.384 | -0.351 | -0.906 | 1.23 |
